The record followed here is PubChem BioAssay.

Experiment [1] in a line: antimalarial activity against Dd2 strain (AID 2302;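 active = growth inhibition above 50% at the single 2 µM test dose, taken to imply half-maximal potency below 2 µM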;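 note: 0% = DMSO untreated growth and 100% = chloroquine plus artemisinin killed control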). The conditions noted are these: P. falciparum Dd2 in RBCs, LDH growth readout, 72 h; at 2 µM; active compounds read high.
The nature of experiment [2]: HepG2 cytotoxicity, primary screen, cytotoxicity control for P. falciparum antimalarial project, cell-based, ATP luminescence (AID 2303;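 active = inhibition above 50%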;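 note: 0% = DMSO wells and 100% = digitonin-killed cells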). To be noted: HepG2 viability, 24-48 h, at 10 µM, active compounds read high.
In experiment [3] the target is L-lactate dehydrogenase (Plasmodium falciparum (isolate CDC / Honduras)) (UniProt Q27743). In words: PfLDH activity inhibition – cell lysate, 3D7 strain, counter-screen for P. falciparum growth inhibition project (AID 2304).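 Note: 0% = vehicle and 100% = reference inhibitor.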 To be noted: P. falciparum 3D7 crude extract, LDH APAD/NBT absorbance; at 2 µM; active compounds read high. (In general: A counterscreen serves to expose hits that act by an unwanted route or on another target.)

Experiment [4] is described as follows: inhibition of 3D7 malaria parasite growth – strain 3D7 (AID 2306).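 Note: 0% = DMSO wells and 100% = chloroquine plus artemisinin control wells.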 The conditions noted are these: P. falciparum 3D7 erythrocytic growth, LDH absorbance, 72 h; at 2 µM; active compounds read high.
Experiment [5] has as its target Calcium-dependent protein kinase 1 (Plasmodium falciparum (isolate 3D7)) (UniProt P62344). In words: PfCDPK1 kinase inhibitors, biochemical, TCAMS library (AID 1159585; cut-off not given, nearly all actives have IC50 up to about 0.98 µM;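 note: inhibitors leave more ATP so luminescence rises with inhibition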). The conditions noted are these: recombinant PfCDPK1, Kinase-Glo ATP depletion luminescence. For orientation: Kinase-Glo reads ATP consumption through a luciferase reaction.
The target of experiment [6] is Plasmodium falciparum protein kinase 6 (PK6, PF3D7_1337100) (UniProt Q8IDW1). In words: PfPK6 kinase inhibitors, biochemical, TCAMS library (AID 1159586). The conditions noted are these: recombinant PfPK6, Kinase-Glo ATP depletion luminescence.
Experiment [7] has as its target Protein kinase 7 (PK7), Plasmodium falciparum 3D7 (PF3D7_0213400) (UniProt Q7YTF7). In words: inhibition of Plasmodium PK7 catalytic activity – biochemical, TCAMS antimalarial set, Kinase-Glo luminescence (AID 1159587). The conditions noted are these: recombinant PfPK7, Kinase-Glo ATP depletion luminescence.
In experiment [8] the target is Calcium-dependent protein kinase 4 (Plasmodium falciparum (isolate 3D7)) (UniProt Q8IBS5). In words: PfCDPK4 kinase inhibitors, biochemical, TCAMS library (AID 1159588; cut-off not given, nearly all actives have IC50 up to about 0.91 µM). To be noted: recombinant PfCDPK4, Kinase-Glo ATP depletion luminescence.

Values without a mark were called inactive. For part of these data: Results with a measured potency or affinity are listed apart. The source made the active and inactive calls. Unless noted, the rule behind the calls is not given here.

Protein kinase 7 (PK7), Plasmodium falciparum 3D7 (PF3D7_0213400), sequence (Q7YTF7 1-343): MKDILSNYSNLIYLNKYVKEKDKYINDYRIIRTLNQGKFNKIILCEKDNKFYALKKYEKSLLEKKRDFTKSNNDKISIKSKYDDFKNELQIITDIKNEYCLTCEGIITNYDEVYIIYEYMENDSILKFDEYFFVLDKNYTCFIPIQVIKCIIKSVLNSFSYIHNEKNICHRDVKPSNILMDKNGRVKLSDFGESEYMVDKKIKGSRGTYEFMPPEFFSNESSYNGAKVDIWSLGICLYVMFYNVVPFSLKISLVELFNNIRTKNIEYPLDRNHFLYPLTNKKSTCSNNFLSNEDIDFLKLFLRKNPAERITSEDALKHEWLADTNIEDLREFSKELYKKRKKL
Calcium-dependent protein kinase 1 (Plasmodium falciparum (isolate 3D7)), sequence (P62344 whole entry, looked up): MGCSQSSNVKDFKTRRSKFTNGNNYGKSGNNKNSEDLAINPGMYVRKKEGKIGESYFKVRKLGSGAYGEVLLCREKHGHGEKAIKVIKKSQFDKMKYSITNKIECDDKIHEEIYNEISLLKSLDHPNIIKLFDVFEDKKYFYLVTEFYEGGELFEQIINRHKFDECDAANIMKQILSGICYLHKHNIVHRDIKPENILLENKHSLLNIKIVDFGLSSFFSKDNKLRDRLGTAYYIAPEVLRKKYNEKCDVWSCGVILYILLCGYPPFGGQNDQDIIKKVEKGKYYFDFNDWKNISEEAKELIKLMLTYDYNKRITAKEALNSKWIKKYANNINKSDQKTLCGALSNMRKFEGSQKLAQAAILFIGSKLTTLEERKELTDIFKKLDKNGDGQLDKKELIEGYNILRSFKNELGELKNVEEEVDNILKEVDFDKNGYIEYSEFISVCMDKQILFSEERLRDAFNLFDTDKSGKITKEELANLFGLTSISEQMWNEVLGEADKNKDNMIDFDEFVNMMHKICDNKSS
L-lactate dehydrogenase (Plasmodium falciparum (isolate CDC / Honduras)), sequence (Q27743 whole entry, looked up): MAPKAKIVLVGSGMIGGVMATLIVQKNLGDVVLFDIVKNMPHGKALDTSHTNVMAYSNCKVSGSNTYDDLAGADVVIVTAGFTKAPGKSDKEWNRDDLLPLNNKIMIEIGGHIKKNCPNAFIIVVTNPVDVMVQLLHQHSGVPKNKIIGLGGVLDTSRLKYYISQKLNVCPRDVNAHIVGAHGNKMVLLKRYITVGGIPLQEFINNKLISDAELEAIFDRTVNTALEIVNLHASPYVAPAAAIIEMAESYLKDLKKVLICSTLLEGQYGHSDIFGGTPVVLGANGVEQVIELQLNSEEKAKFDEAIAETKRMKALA
Calcium-dependent protein kinase 4 (Plasmodium falciparum (isolate 3D7)), sequence (Q8IBS5 whole entry, looked up): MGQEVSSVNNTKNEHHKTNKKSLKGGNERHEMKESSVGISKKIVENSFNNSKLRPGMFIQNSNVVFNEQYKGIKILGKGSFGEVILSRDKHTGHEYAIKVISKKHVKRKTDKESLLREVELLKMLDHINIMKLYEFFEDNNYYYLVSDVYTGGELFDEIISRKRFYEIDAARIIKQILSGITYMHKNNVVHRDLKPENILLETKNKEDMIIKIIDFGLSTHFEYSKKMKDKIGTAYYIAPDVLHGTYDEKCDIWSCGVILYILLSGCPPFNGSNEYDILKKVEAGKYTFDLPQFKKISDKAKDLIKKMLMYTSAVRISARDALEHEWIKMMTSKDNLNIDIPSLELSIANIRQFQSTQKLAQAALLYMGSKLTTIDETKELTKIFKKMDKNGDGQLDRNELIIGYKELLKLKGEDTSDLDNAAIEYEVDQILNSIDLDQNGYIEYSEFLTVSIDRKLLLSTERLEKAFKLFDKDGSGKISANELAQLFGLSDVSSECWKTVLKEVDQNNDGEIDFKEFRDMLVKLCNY
Plasmodium falciparum protein kinase 6 (PK6, PF3D7_1337100), sequence (Q8IDW1 1-305): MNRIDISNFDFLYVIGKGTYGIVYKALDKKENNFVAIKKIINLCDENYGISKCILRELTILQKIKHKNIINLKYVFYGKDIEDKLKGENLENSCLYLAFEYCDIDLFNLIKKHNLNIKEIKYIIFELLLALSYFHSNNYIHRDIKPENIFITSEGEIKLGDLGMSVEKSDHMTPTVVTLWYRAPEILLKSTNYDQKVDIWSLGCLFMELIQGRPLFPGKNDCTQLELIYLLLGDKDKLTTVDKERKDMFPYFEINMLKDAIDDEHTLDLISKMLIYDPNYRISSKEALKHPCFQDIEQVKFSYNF

Regarding `O=C(Nc1ccc(Cl)cc1)Nc1cccc(-c2cccc(-c3nc4ccccc4[nH]3)c2)c1`, the growth inhibition in experiment [1] was 56% (active); in experiment [4], 100% (active). Further, the inhibition is 70% (active) in experiment [2] and 0% in experiment [3]. Besides, the outcome in experiment [5], in experiment [6], in experiment [7] and in experiment [8] was inactive.
For the molecule `COc1ccccc1C1CCN(C2CCC(NC(=O)c3cc4ccccc4[nH]3)CC2)CC1` (centres undefined), the growth inhibition is 7% in experiment [1] and 88% (active) in experiment [4]. Moreover, the inhibition was 49% in experiment [2] and 0% in experiment [3]. Moreover, the result in experiment [5], in experiment [6], in experiment [7] and in experiment [8] was inactive.
For the molecule `COc1ccccc1CNC(=O)c1ccc(N2CCN(c3ccncc3)CC2)cn1`, the growth inhibition in experiment [1] is 17%; in experiment [4], 96% (active). In addition, the inhibition is 16% in experiment [2] and 2% in experiment [3]. Also, the outcome in experiment [5], in experiment [6], in experiment [7] and in experiment [8] was inactive.
As to `Cn1cc(C2CCN(CCCCNC(=O)c3sc(-c4ccc(C(F)(F)F)cc4)nc3CO)CC2)c2ccccc21`, the values for the growth inhibition in experiment [1] and in experiment [4] were 15% and 95% (active), respectively. The values for the inhibition in experiment [2] and in experiment [3] were 46% and -3%, respectively. Moreover, the result in experiment [5], in experiment [6], in experiment [7] and in experiment [8] was inactive.
Turning to `CCOC(=O)c1ccc(NC(=O)c2ccccc2C(=O)O)cc1`, the growth inhibition is 0% in experiment [1] and 92% (active) in experiment [4]. The results for the inhibition in experiment [2] and in experiment [3] were 2% and -3%, respectively. Moreover, the result in experiment [5], in experiment [6], in experiment [7] and in experiment [8] was inactive.
Regarding `Cc1ccc2sc(N3CCN(C(=O)c4ccc([N+](=O)[O-])o4)CC3)nc2c1C`, the results for the growth inhibition in experiment [1] and in experiment [4] were 86% (active) and 90% (active), respectively. Besides, the inhibition was -7% in experiment [2] and 5% in experiment [3]. The result in experiment [5], in experiment [6], in experiment [7] and in experiment [8] was inactive.
For `COc1ccc(NS(=O)(=O)c2cccc(C(=O)Nc3ccc(C(F)(F)F)cc3)c2)cc1N1CCN(CC(C)C)CC1`, the growth inhibition in experiment [1] is 4%; in experiment [4] it was 94% (active). Moreover, the inhibition in experiment [2] is 5%; in experiment [3], 2%. The outcome in experiment [5], in experiment [6], in experiment [7] and in experiment [8] was inactive.
Regarding `COC(=O)c1ccccc1COc1ccc(CC2(NC(=O)[C@H](Nc3ccc(C#N)c4ccccc34)C(C)(C)C)CCCC2)cc1`, the growth inhibition in experiment [1] is 82% (active); in experiment [4] it was 95% (active). Besides, the inhibition in experiment [2] is 1%; in experiment [3], 2%. Moreover, the result in experiment [5], in experiment [6], in experiment [7] and in experiment [8] was inactive.
Consider `O=C(Nc1cccc(CN2CCN(Cc3ccc(O)cc3)CC2)c1)c1ccc(-c2ccccc2)cc1`, for which the growth inhibition is 67% (active) in experiment [1] and 101% (active) in experiment [4]. The inhibition in experiment [2] is 40%; in experiment [3] it was 1%. In addition, the result in experiment [5], in experiment [6], in experiment [7] and in experiment [8] was inactive.
On to `CC(C)(C)c1nn(-c2ccccc2)c2[nH]c(=O)c(CNC3CCCCC3)cc12`, for which the growth inhibition was 76% (active) in experiment [1] and 83% (active) in experiment [4]. Also, the inhibition in experiment [2] is 6%; in experiment [3] it was 3%. The result in experiment [5], in experiment [6], in experiment [7] and in experiment [8] was inactive.
Turning to `Oc1cccc(CCNCCCCCCNCCc2ccc(Cl)cc2)c1`, the growth inhibition in experiment [1] is -3%; in experiment [4], 96% (active). Besides, the inhibition in experiment [2] is 23%; in experiment [3], -1%. The outcome in experiment [5], in experiment [6], in experiment [7] and in experiment [8] was inactive.
`O=C(Nc1ccc(Cl)c(Cl)c1)Nc1ccc2nccc(N3CCNCC3)c2c1`: the growth inhibition in experiment [1] was 62% (active); in experiment [4], 99% (active). Also, the inhibition in experiment [2] is 18%; in experiment [3], -6%. Moreover, the result in experiment [5], in experiment [6], in experiment [7] and in experiment [8] was inactive.
Consider `COc1ccc2c(NN=Cc3cccc(Cl)c3)cc(C)nc2c1`, for which the growth inhibition in experiment [1] is 99% (active); in experiment [4], 103% (active). The inhibition in experiment [2] and in experiment [3] was 3% in each case. Further, the result in experiment [5], in experiment [6], in experiment [7] and in experiment [8] was inactive.
For `CC(=O)Nc1ccc(C(=O)Nc2ccc(-c3cccc(-c4nc5ccc(F)cc5[nH]4)c3)cc2)cn1`, the values for the growth inhibition in experiment [1] and in experiment [4] were 84% (active) and 100% (active), respectively. The inhibition in experiment [2] was 13%; in experiment [3] it was -2%. For the same molecule, the result in experiment [5], in experiment [6], in experiment [7] and in experiment [8] was inactive.
Consider `CN(C)C(C)(C)CN(Cc1ccc(-c2ccc(C(F)(F)F)cc2)cc1)C(=O)Cn1c(CCc2cccc(F)c2F)nc(=O)c2ccccc21`, for which the growth inhibition in experiment [1] was 67% (active); in experiment [4], 95% (active). In addition, the results for the inhibition in experiment [2] and in experiment [3] were 64% (active) and -3%, respectively. The result in experiment [5], in experiment [6], in experiment [7] and in experiment [8] was inactive.
`CC(Cc1ccc(NC(=O)c2ccc(CNCc3ccccc3)cc2)cc1)N(CCc1cccc(Cl)c1)C(=O)OC(C)(C)C` (centres undefined): the figures for the growth inhibition in experiment [1] and in experiment [4] were 2% and 95% (active), respectively. In addition, the inhibition was 16% in experiment [2] and -2% in experiment [3]. For the same molecule, the result in experiment [5], in experiment [6], in experiment [7] and in experiment [8] was inactive.
Consider `O=C(NCCCCN1CCC(c2ccc(C(F)(F)F)cc2C(F)(F)F)CC1)c1ccc(NC(=O)c2ccc(Cl)cc2)cc1`, for which the growth inhibition was 59% (active) in experiment [1] and 99% (active) in experiment [4]. Besides, the values for the inhibition in experiment [2] and in experiment [3] were 4% and 7%, respectively. The result in experiment [5], in experiment [6], in experiment [7] and in experiment [8] was inactive.
For the molecule `O=C(NCCOc1ccccc1)[C@H](Cc1ccccc1)Nc1ccnc(NCC2CCCCC2)n1`, the growth inhibition is 73% (active) in experiment [1] and 96% (active) in experiment [4]. For the same molecule, the values for the inhibition in experiment [2] and in experiment [3] were 80% (active) and 5%, respectively. The result in experiment [5], in experiment [6], in experiment [7] and in experiment [8] was inactive.

By inhibition is commonly meant the relative decrease from the control value, in per cent.
